# From PubChem BioAssay
# ABHD5 PLIN5 PPI: inhibitors of human ABHD5-perilipin-5 interaction; Split G. princeps luciferase complementation, luminescence, 4 h; inhibition, % at 4 µM; actives 0.78% (n = 360,000); AID 602281;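 active = inhibition above the mean inhibition across every tested compound plus 3 SD, cut at about 22% in these data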
# CF NFkB inh: cystic fibrosis NF-kB activation inhibition; inhibition, % at 5 µM; KKLEB NF-kB-GFP reporter, PAF-induced, GFP fluorescence overnight; actives 0.86% (n = 360,000); AID 588850;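 active = at least 50% inhibition at 5 µM, scaled per plate between neutral and stimulator controls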;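 also: PAF is a Pseudomonas aeruginosa culture filtrate used as stimulus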
# Peg3 prom inh: reduces Peg3 promoter-driven luciferase expression in HeLa; actives 1.7% (n = 360,000); inhibition, % at 20 µM; HeLa PEG-Prom luciferase reporter, luminescence, overnight;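 active = inhibition of at least 50% at 20 µM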
# HIF-2a inh: HIF-2a inhibition; 786-0 RCC cells HIF-2a reporter, luciferase luminescence, overnight; AID 624352; inhibition, % at 18.8 µM; actives 0.72% (n = 360,000);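 active = inhibition of the luminescence signal of 40% or more relative to plate controls, in a single-dose primary screen at 18.75 µM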
# KKLEB tox: CF airway cell cytotoxicity counter-screen. actives 0.36% (n = 360,000). activity change (cytotoxicity), % at 5 µM. KKLEB CF airway cells viability, ATPlite luminescence, overnight; stronger effect = lower value; cells stimulated with P. aeruginosa culture filtrate;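 active = corrected activity change at or below -50% at 5 µM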
# Mdm2 MdmX PPI: inhibitors of human Mdm2/MdmX interaction; actives 3% (n = 330,000); SaOS-2 split-luciferase Mdm2/MdmX complementation, luminescence; inhibition, % at 8 µM;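 active = inhibition of at least 50% at 8 µM in the primary screen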
# Target sequence (O15151 whole entry, looked up): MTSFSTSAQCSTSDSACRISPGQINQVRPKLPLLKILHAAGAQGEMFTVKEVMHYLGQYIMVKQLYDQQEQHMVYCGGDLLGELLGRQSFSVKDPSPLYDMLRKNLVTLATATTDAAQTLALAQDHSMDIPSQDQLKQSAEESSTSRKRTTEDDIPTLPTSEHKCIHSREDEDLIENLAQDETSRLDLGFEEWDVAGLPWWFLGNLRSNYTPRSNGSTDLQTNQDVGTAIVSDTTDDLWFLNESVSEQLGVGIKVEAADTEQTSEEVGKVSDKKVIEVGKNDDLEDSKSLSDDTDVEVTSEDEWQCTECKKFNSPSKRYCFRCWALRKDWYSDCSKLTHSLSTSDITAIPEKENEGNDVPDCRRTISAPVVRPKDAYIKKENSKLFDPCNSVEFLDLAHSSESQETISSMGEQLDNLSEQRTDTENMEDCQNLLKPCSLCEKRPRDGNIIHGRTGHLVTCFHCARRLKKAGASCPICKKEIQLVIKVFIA
# Target sequence (Q00987 whole entry, looked up): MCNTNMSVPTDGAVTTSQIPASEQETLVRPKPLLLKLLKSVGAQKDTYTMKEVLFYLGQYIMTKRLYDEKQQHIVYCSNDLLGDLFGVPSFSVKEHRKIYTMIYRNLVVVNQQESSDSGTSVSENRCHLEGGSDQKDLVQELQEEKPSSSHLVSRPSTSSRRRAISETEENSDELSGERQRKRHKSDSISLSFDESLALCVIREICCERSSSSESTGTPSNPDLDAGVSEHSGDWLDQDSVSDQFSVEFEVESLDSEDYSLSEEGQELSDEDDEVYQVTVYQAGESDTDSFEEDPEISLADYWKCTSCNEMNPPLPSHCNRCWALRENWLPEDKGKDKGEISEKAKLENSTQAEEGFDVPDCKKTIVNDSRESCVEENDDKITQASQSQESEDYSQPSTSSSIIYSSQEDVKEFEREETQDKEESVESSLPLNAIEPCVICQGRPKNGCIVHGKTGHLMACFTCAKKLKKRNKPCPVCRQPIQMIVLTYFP
# A number is an active result; 0 = inactive; - = no result given. A selection: hits, their analogues and other compounds. The true share with any hit is near 4.6%.
SMILES,ABHD5 PLIN5 PPI,CF NFkB inh,Peg3 prom inh,HIF-2a inh,KKLEB tox,Mdm2 MdmX PPI
O=C(Nc1ccc(N2CCN(C(=O)c3ccco3)CC2)cc1)c1ccc([N+](=O)[O-])cc1Cl,0,0,0,0,0,0
COc1cc(OC)cc(C(=O)Nc2nnc(NC(=S)Nc3ccccc3)s2)c1,0,65,0,0,0,0
O=c1ccsn1Cc1ccccc1,82,0,0,0,0,0
O=C(CCCSc1nc(-c2ccco2)cc(C(F)(F)F)n1)Nc1ccc2c(c1)OCO2,0,0,0,0,0,0
O=C(Nc1cc(S(=O)(=O)N2CCCCC2)ccc1Cl)c1ccccc1NS(=O)(=O)c1ccc(F)cc1,0,66,53,0,0,-
Cc1ccc(C(=O)CC(=O)c2ccccc2C)c(O)c1,0,0,0,0,0,0
COC(=O)C(C)SC1=N/C(=C/c2ccc(-n3cncn3)cc2)C(=O)N1 (stereo not drawn),0,0,0,0,0,0
O=C(N/N=C/c1ccccc1Br)c1cccc(S(=O)(=O)N2CCOCC2)c1,0,0,0,0,0,0
NC1=NC(=O)/C(=C\c2cccnc2)S1,0,51.6,0,0,0,0
C[n+]1cccc2c(Br)ccc([O-])c21,0,0,0,0,0,0
COC(=O)c1cc2c(s1)-c1ccccc1OC2,0,0,0,0,0,0
Cc1ccc(-c2c3c(nc4sc(C(N)=O)c(N)c24)CCCC3)o1,0,0,0,0,0,0
Nc1ccn(C(C=O)CC(C=O)CO)c(=O)n1 (stereo not drawn),0,0,0,0,0,-
COc1ccc(CCN2C(=O)c3cccc4c(C(=O)N5CCCCC5)ccc(c34)C2=O)cc1OC,0,0,89,0,0,0
CN(Cc1cccc(C(F)(F)F)c1)C(=O)C1CCC(=O)N(CC2CCCCC2)C1 (stereo not drawn),0,0,0,0,0,0
CC(=O)c1ccc(OCC(O)CN2CCN(CCN3C(=O)c4cccc5cccc(c45)C3=O)CC2)cc1 (stereo not drawn),0,0,50,0,0,0
CCOC(=O)c1sc2nc(C)nc(NC3CCC(O)CC3)c2c1C (stereo not drawn),0,0,0,0,0,0
CCN1CCN(c2cc(SC(C)C)nc(-c3ccc(OC)cc3)n2)CC1,0,0,53,0,0,-
COc1cc(SC)ccc1C(=O)Nc1ccc(Cl)cn1,0,0,0,53,-69,0
O=C(CCc1nnc2ccc(NCc3ccco3)nn12)N1CCN(c2ccccc2)CC1,0,0,0,0,0,0
CCOC(=O)C1=C(CSc2nc3ccccc3s2)NC(=O)NC1c1ccc(OC)cc1 (stereo not drawn),0,0,64,0,0,0
O=C1C=C(N(CCO)Cc2ccccc2)c2ccccc2C1=O,0,68,0,0,0,-
COc1cccc2sc(Nc3nnc(-c4cccs4)o3)nc12,0,0,0,0,0,0
O=C(C=P(c1ccccc1)(c1ccccc1)c1ccccc1)c1ccccc1-c1ccccc1C(=O)C=P(c1ccccc1)(c1ccccc1)c1ccccc1,26.0,91.1,99.5,95.1,-78.7,-
c1ccc(COc2ncnc3c2ncn3CCCNC2CCN(Cc3ccccc3)CC2)cc1,0,0,61,0,0,-
SMILES,ABHD5 PLIN5 PPI,CF NFkB inh,Peg3 prom inh,HIF-2a inh,KKLEB tox,Mdm2 MdmX PPI
COC(=O)c1ccc(C(=O)OC)c(NC(=O)CN2CCN(c3ccccc3OC)CC2)c1,0,0,52,0,0,0
CCOC(=O)C1CCN(c2cc3c(cc2NC(=O)c2ccccc2)n(C)c(=O)n3C)CC1,0,0,0,0,0,0
COc1ccc(C2CC(c3ccccc3)=NN2C(=O)COC(=O)c2cnc(Cl)c(Cl)c2)cc1 (stereo not drawn),0,0,99,0,0,0
COc1ccc(CC(=O)NNC(=O)c2cc(C)[nH]n2)cc1,0,0,62,0,0,0
CC(=O)Nc1ccc(N(CC(O)Cn2c3ccccc3c3ccccc32)S(=O)(=O)c2ccc(C)cc2)cc1 (stereo not drawn),0,0,61,0,0,0
O=C(Nc1nc2ccccc2n1Cc1ccccc1)c1ccc(COc2ccccc2[N+](=O)[O-])o1,0,0,0,0,-68,0
CS(=O)(=O)c1ccc(C(=O)OCC(=O)N2CCN(CCC3CCCCC3)CC2)cc1[N+](=O)[O-],0,100.9,97.0,80.2,-85.1,-
CCN1CCN(c2ccc(NC(=O)c3ccc(F)cc3)cc2Cl)CC1,0,0,0,0,0,0
COc1ccccc1C(=O)NNC(=S)NC(=O)c1sc2ccccc2c1Cl,0,0,0,0,-56,0
O=c1c2c3nc4ccccc4nc3n(-c3ccc4c(c3)OCCO4)c2ncn1C1CCCC1,0,0,59,0,0,0
OC(CNC1CCCCCC1)COc1cccc2ccccc12 (stereo not drawn),0,0,91.8,0,0,0
Cc1ccc(S(C)(=O)=O)cc1C(=O)Nc1cccc(S(=O)(=O)N2CCCCCC2)c1,0,0,0,0,0,0
COc1cccc(NC(=O)c2ccnc(N3CCC(C(=O)NCc4ccccc4OC)CC3)c2)c1,0,0,0,0,0,0
C=CCn1c(SCC(=O)NC2(C)CCS(=O)(=O)C2)nc2ccccc21 (stereo not drawn),0,0,0,0,0,0
CCCOc1cccc(-c2cc(C(=O)N/N=C/c3ccccn3)c3ccccc3n2)c1,0,0,0,0,0,0
O=S(=O)(c1cnc(Cl)c(Br)c1)N1CCc2ccccc21,0,0,68.9,0,0,0
CCc1ccc(/C=C2\SC(=S)N(CCCC(=O)N(CCO)c3ccccc3)C2=O)cc1,0,0,76.4,65.3,0,-
Cc1ccc(NC(=O)Cc2ccc(Cl)cc2)nc1,0,0,0,0,0,0
CCOC(=O)c1c(C2CC2)csc1NC(=O)COC(=O)c1cnc(Cl)c(Cl)c1,0,0,102.1,0,0,0
CCc1nc2ccc(C(=O)NCCOc3ccc(OC)cc3)cn2c1N(C)C(=O)Cc1ccccc1,0,0,0,0,0,-
Cc1cc(C(=O)Nc2c(F)cc(F)cc2Br)c(C)o1,23,0,0,0,0,0
Cc1cccc(NC(=O)/C(=C\c2ccc([N+](=O)[O-])o2)NC(=O)c2ccc(Cl)cc2)c1,0,0,56,0,0,-
CC(=O)N/C(=C\c1ccccc1)C(=O)OCC(=O)N(C)C1CCS(=O)(=O)C1 (stereo not drawn),0,0,0,0,0,0
Cc1cccc(CNC(=O)C2CCC(=O)N(C3CC3)C2)c1 (stereo not drawn),0,0,0,0,0,0
COC(=O)c1cc(C(=O)N2CCN(c3ncccn3)CC2)cc([N+](=O)[O-])c1,0,0,0,0,0,0
CCN(CC)C(=O)C1CCCN(c2ncnc3c2cnn3-c2ccc(Cl)cc2)C1 (stereo not drawn),0,0,55.6,50.1,0,0
COc1ccc(C(=O)c2c3ccc(OC)cc3[n+]([O-])n2Cc2ccc(C(N)=O)cc2)cc1,0,0,0,0,0,0
